Compound activity deposited in PubChem by Columbia University Molecular Screening Center.
An excerpt weighted towards active compounds, which were near 1.4% of everything screened.
INS promoter inh: TRM-6 insulin promoter activity inhibition. TRM-6 cells (human fetal islet line), insulin promoter-eGFP reporter, imaging; reporter expression induced with tamoxifen. inhibition, % at 2 µM. hit rate 0.9% among 130,000. AID 1273;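 active means inhibition above the mean plus 3 SD, with well images judged a real hit on visual review, cut at about 60% in these data, passing the limit was not always enough; inconclusive means inhibition over the cutoff but images rejected on review; inactive means inhibition not above the cutoff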
NFkB transloc inh: blocks IL-1B driven NFkB nuclear translocation in HUVEC cells. HUVEC IL-1B NFkB p65 nuclear translocation imaging. inhibition, % at 2 µM. hit rate 0.43% among 94,000;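 active means inhibition above about 30% together with a positive call from visual inspection of the well image, limit read from the data; inconclusive means inhibition above a set limit but visual check negative; inactive means inhibition not above a set limit, visual check negative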;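 further: nuclear over cytoplasmic p65 intensity ratio measured by imaging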
NFkB transloc pot: enhances IL-1B driven NFkB nuclear translocation. HUVEC IL-1B NFkB p65 nuclear translocation imaging. activation, % at 2 µM. hit rate 0.3% among 94,000;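 active means activation above 40%, about the mean plus 3 SD, also judged a hit on visual image review; inconclusive means activation above 40% but not a hit on visual review; inactive means activation not above 40% and no visual hit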;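 further: percent activation is computed from the nuclear over cytoplasmic p65 intensity ratio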
HUVEC tox IL1B: HUVEC cytotoxicity counter-screen, IL-1B stimulated; HUVEC cell count loss, Hoechst imaging; cell count reduction, % at 2 µM; hit rate 0.41% among 94,000; AID 845;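 active means cell count reduction more than 3 SD above the screen-wide mean, cut at about 70% in these data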
Numbers stand for hits; n = inactive; u = inconclusive; x = not tested or not shown.

SMILES	INS promoter inh	NFkB transloc inh	NFkB transloc pot	HUVEC tox IL1B
Cc1cc(=O)n(-c2ccccc2)n1-c1ccccc1	n	x	x	x
O=C(c1ccc(N2CC3CC(C2)c2cccc(=O)n2C3)c([N+](=O)[O-])c1)N1CCCCC1 (stereo not drawn)	n	x	x	x
CN1CCC(n2nccc2N)CC1	n	36	n	n
COc1ccc(-n2c(Cc3cccc([N+](=O)[O-])c3)nc3ccccc3c2=O)cc1	n	x	x	x
O=C(c1cc2ccccn2n1)N1CCC2(CC1)OCCO2	n	n	u	n
O=C(N=Nc1c(O)[nH]c(=O)[nH]c1=O)C1COc2cc3ccccc3cc2O1 (stereo not drawn)	n	x	x	x
Cc1ccc(CS(=O)(=O)CCC(=O)N2CCC3(CC2)OCCO3)cc1	n	n	n	92
COc1ccc(N=Cc2c(O)n(-c3ccc(C)cc3)c(=O)[nH]c2=O)cc1	83	x	x	x
CCN(CC)S(=O)(=O)c1cc(NC(=O)C(C)N2CC=C(c3ccccc3)CC2)ccc1C (stereo not drawn)	n	x	x	x
O=C(Cn1cc(C(=O)c2ccccc2)c2ccccc21)NCc1ccco1	n	93	n	88
CN1CSC(=S)N(C)C1	68	n	n	n
COc1ccc(-c2cc(C(F)(F)F)n3nc(C(=O)N4CCC5(CC4)OCCO5)cc3n2)cc1OC	n	n	n	89
O=C(c1ccc(N2CC3CC(C2)c2cccc(=O)n2C3)c([N+](=O)[O-])c1)N1CCCC1 (stereo not drawn)	n	x	x	x
O=C(c1ccccc1)c1cn(CC(=O)N2CCCc3ccccc32)c2ccccc12	n	n	n	n
Cc1ccc2c(c1)[C@@H]1CN(C)CC[C@@H]1N2C(=O)Nc1cccc(C(F)(F)F)c1	n	n	n	n
CCOC(=O)COc1ccc2c(c1)c(C(C)=O)c(C)n2Cc1ccccc1	n	x	x	x
COC(=O)C1CN(C#N)N(c2ccc(Cl)cc2)C12c1ccccc1-c1ccccc12 (stereo not drawn)	n	65	n	n
COc1ccc(C(=O)CN2CCOCC2)cc1F	82	n	n	n
Nc1ccnn1C1CCNCC1	n	n	n	n
O=C(C1CC(=O)N(C2CCCCCCC2)C1)N1CCC2(CC1)OCCO2 (stereo not drawn)	74	n	n	n
CCCCn1c(O)c(C=NC2CCCCC2N)c(=O)[nH]c1=O (stereo not drawn)	n	99	n	84
NC(=O)c1cn(C2OC(CO)C(O)C2O)c2ncnc(N)c12 (stereo not drawn)	64	x	x	x
O=C(c1cc2cc3ccc(Cl)cc3nc2o1)N1CCC2(CC1)OCCO2	84	n	n	n
Cc1ccc(CS(=O)(=O)Cc2ccc(C(=O)N3CCC4(CC3)OCCO4)o2)cc1	n	n	n	n
Cc1ccc2c(c1)C1CN(C)CCC1N2C(=O)Nc1cccc(C(F)(F)F)c1 (stereo not drawn)	n	30	n	n
SMILES	INS promoter inh	NFkB transloc inh	NFkB transloc pot	HUVEC tox IL1B
CCn1ncc(/C=C2/CC3C4CC=C5CC(O)CCC5(C)C4CCC3(C)C2=O)c1C (stereo not drawn)	n	n	n	n
CN(C)c1cccc2c(C#N)ccc(N(C)C)c12	87	x	x	x
CCCCCCn1c(O)c(C=NC2CCCCC2N)c(=O)[nH]c1=O (stereo not drawn)	n	n	n	n
Cc1ccc2c(c1)CC1(CN2C)C(=O)NC(=O)N(CCC2=CCCCC2)C1=O (stereo not drawn)	n	n	66	n
Cc1nn(Cc2ccccc2)c(Cl)c1C(=O)NC1CCCc2ccccc21 (stereo not drawn)	n	x	x	x
CCS(=O)(=O)NCc1nnc2n1-c1ccc(Cl)cc1C(c1ccccc1)=NC2	n	x	x	x
COc1ccc(C(c2c(O)c3ccccc3oc2=O)c2c(C)n(C)n(-c3ccccc3)c2=O)cc1 (stereo not drawn)	64	x	x	x
